Potency data for 14 compounds are collected here from PubChem BioAssay (Tox21).

A short description of test [1]: Nuclear factor erythroid 2-related factor 2/antioxidant responsive element (Nrf2/ARE) small molecule agonists: qHTS cell viability counter screen in human keratinocytes (AID 1919968; active = well fitted curve in the direction sought with a large enough effect in the repeat runs; an effect the other way counts as inactive or inconclusive; also: nearly all actives have a fitted effect of over 55% in size; also: potency is read from the fitted curve at half-maximal effect). The essentials:
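After a 5 h attachment period, ARE-reporter keratinocytes were dosed with compounds in DMSO and then cultured 23 h at 37 C. Cell viability came from CellTiter-Fluor signal read after a further 1 h.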
(In general: qHTS replaces the single test concentration by a dilution series.)

Test [2] deals with Gonadotropin-releasing hormone receptor (Homo sapiens) (UniProt P30968). The test can be described thus: Human gonadotropin-releasing hormone receptor (GnRHR) small molecule agonists, calcium flux assay in GnRHR-HEK293 cells (AID 1920063). Also: nearly all actives have a fitted effect of over 35% in size. Also: potency is read from the fitted curve at half-maximal effect. The essentials: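 We seeded human GnRHR-expressing HEK293 cells for 18 hours, loaded them with calcium dye for an hour at 37 C, added test compounds, and recorded fluorescence intensity kinetically for three minutes.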
On the technique in general: Calcium assays in cells follow changes in intracellular calcium, usually with a dye or a luminescent sensor.

The target of test [3] is KiSS-1 receptor (Homo sapiens) (UniProt Q969F8). The test can be described thus: Human kisspeptin (KISS1R) small molecule agonists, calcium flux assay in KISS1R-HEK293 cells (AID 1920064; active = well fitted curve in the direction sought with a large enough effect in the repeat runs; an effect the other way counts as inactive or inconclusive). The essentials:
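Kinetic calcium assay, 1 s sampling over 3 min at Ex/Em 480/540, in HEK293 cells engineered with human KISS1R; compounds delivered in DMSO after 1 h dye loading.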

Test [4] is described as follows: G protein-coupled receptor (GPCR) small molecule agonists, calcium flux assay: HEK293 wild type cell line counter screen (AID 1920065). The method, boiled down: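 Calcium-sensitive dye, loaded 1 h at 37 C into cells cultured 18 h, reports compound-evoked calcium release as fluorescence (Ex/Em 480/540), measured over 3 min. Agonist mode; 15-point titrations, triplicate.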

A short description of test [5]: p53 small molecule agonists, cell-based qHTS assay with rat liver microsomes (AID 1963578). The method, boiled down: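 With rat liver microsomes and NADPH present (0.5 mg/mL final each), p53RE-bla cells are treated with compound for 16 h at 37 C. LiveBLAzer detection mixture is then applied for 2 h at room temperature in the dark.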
Test [6] can be described thus: p53 small molecule agonists, cell-based qHTS assay with human liver microsomes: qHTS cell viability counter screen (AID 1963579). Also: nearly all actives have a fitted effect of over 45% in size. The essentials: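 In this multiplexed counter screen, the reporter plates were subsequently treated with CellTiter-Glo so that cell viability, reflected by luminescence, could be recorded for p53RE-bla cells dosed 16 h with compounds under microsomal activation (HLM and NADPH).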

A short description of test [7]: p53 small molecule agonists, cell-based qHTS assay with rat liver microsomes: qHTS cell viability counter screen (AID 1963580). Also: nearly all actives have a fitted effect of over 45% in size. The method, boiled down:
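p53RE-bla HCT-116 cells (4,000/well) rested 5 h at 37 C, then given Tox21 compounds in DMSO with rat liver microsomes (0.5 mg/mL final) plus NADPH (0.5 mg/mL final) for 16 h at 37 C. Viability read by CellTiter-Glo luminescence after 30 min at room temperature.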

Test [8] can be described thus: p53 small molecule agonists, cell-based qHTS assay: qHTS cell viability counter screen (AID 1963581). Also: nearly all actives have a fitted effect of over 45% in size. The method, boiled down: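 Following 5 h attachment, HCT-116 p53RE-bla cells took up compound for 16 h at 37 C; the reporter was read with B/G FRET substrate (2 h RT), and viability then via CellTiter-Glo ATP luminescence.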
The target in test [9] is 5-hydroxytryptamine receptor 2A (Homo sapiens) (UniProt P28223). Nature of the test: 5-hydroxytryptamine receptor 2A (HTR2A) small molecule antagonists, cell-based qHTS assay (AID 1963586). Also: nearly all actives have a fitted effect of over 45% in size. The method, boiled down: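 Antagonist-mode intracellular calcium assay: DOI (4 nM) added after 5 min compound pre-incubation at room temperature to dye-loaded HTR2A-CHO cells. Fluorescence followed for 3 min, sampled every second.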

The target is the same in test [10]. Nature of the test: 5-hydroxytryptamine receptor 2A (HTR2A) small molecule agonists, cell-based qHTS assay (AID 1963587). Also: nearly all actives have a fitted effect of over 30% in size. The essentials:
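HTR2A-CHO cells, plated 18 h at 37 C/5% CO2, dye-loaded 1 h at 37 C; compounds in DMSO added by pin tool (agonist mode). Intracellular calcium flux read as kinetic fluorescence on FDSS over 2 min at 1 s intervals.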

Test [11] addresses Muscarinic acetylcholine receptor M1 (Homo sapiens) (UniProt P11229). The test can be described thus: Cholinergic receptor muscarinic 1 (CHRM1) small molecule antagonists, cell-based qHTS assay (AID 1963588). Also: nearly all actives have a fitted effect of over 40% in size. Also: potency is read from the fitted curve at half-maximal effect. The method, boiled down:
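CHRM1-CHO calcium-flux assay, antagonist mode. Cells were seeded 18 h, dye-loaded 1 h at 37 C and given compound for 5 min at RT, then acetylcholine was added at 50nM. FDSS fluorescence was read 3 min; 15 concentrations, three runs.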

Test [12] has the same target. The test can be described thus: Cholinergic receptor muscarinic 1 (CHRM1) small molecule agonists, cell-based qHTS assay (AID 1963589). Also: nearly all actives have a fitted effect of over 35% in size. The essentials:
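Measures agonist-induced intracellular calcium rise. Stable human CHRM1 CHO line, 1 h dye load at 37 C, compounds from DMSO, kinetic fluorescence read.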

The target of test [13] is Beta-2 adrenergic receptor (Homo sapiens) (UniProt P07550). The test can be described thus: Adrenergic beta2 receptor (ADRB2) small molecule antagonists, cell-based qHTS assay (AID 1963592). Also: series mostly up to about 92 µM; nearly all actives have a fitted effect of over 50% in size. The essentials: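 Cells (CHO, stable ADRB2 overexpression) incubated 18-20hr at 37C; compounds added from DMSO; agonist mix (1nM isoproterenol, 100uM IBMX, 25uM Ro-20-1724) added; 0.5hr RT; d2-cAMP and anti-cAMP-cryptate added; 1hr RT; 665/615 nm read.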

Test [14] shares this target. Nature of the test: Adrenergic beta2 receptor (ADRB2) small molecule agonists, cell-based qHTS assay (AID 1963593).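 Also: CHO cells stably overexpressing human ADRB2.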 The essentials: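 CHO cells stably over-expressing ADRB2 were plated overnight at 37C, then dosed with compounds plus a stimulation mix containing 100uM IBMX and 25uM Ro-20-1724 for 0.5hr at room temperature. cAMP was measured by HTRF competition, 1hr.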

Test [15] concerns the target D(2) dopamine receptor (Homo sapiens) (UniProt P14416). The test can be described thus: Dopamine D2 receptor (DRD2) small molecule agonists, cell-based qHTS assay (AID 1963594). Also: nearly all actives have a fitted effect of over 35% in size. The method, boiled down:
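HEK293 cells stably expressing DRD2 were cultured 24 h at 37 C, then given Ro20-1724 (0.1 mM final) and compounds for 10 min at room temperature. NKH477 (200nM) was then added for 30 min. cAMP was read by HTRF.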

A short description of test [16]: p53 small molecule agonists, cell-based qHTS assay (AID 1963582; active = well fitted activation curve with a large enough effect in the signal ratio in the repeat runs, not every such curve was filed as active; the % refers to the signal ratio). The essentials:
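In this cell-based concentration-response screen, a p53 response element drives beta-lactamase; cells received DMSO-borne compounds after 5 h culture and were incubated a further 16 h before FRET substrate development.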

Test [17] in a line: cAMP Responsive Elements (CRE) small molecule agonists, cell-based qHTS assay (AID 1963590). The essentials:
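A CRE-responsive beta-lactamase reporter in HEK 293T cells was used. Treatment ran 3 h at 37 C; detection used LiveBLAzer B/G FRET substrate for 2 h at room temperature.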

Test [18] in a line: cAMP Responsive Elements (CRE) small molecule antagonists, cell-based qHTS assay (AID 1963591; active = well fitted inhibition curve with a large enough effect in the signal ratio in the repeat runs, not every such curve was filed as active; the % refers to the signal ratio). The method, boiled down: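 HEK293T cells carrying a CRE-driven beta-lactamase reporter receive compound and NKH477 (0.25 uM final) for 3 h. Fluorescence from LiveBLAzer B/G FRET substrate is read after 2 h at room temperature.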
Test [19] addresses D(2) dopamine receptor (Homo sapiens) (UniProt P14416). Nature of the test: Dopamine D2 receptor (DRD2) small molecule antagonists, cell-based qHTS assay (AID 1963595; active = well fitted inhibition curve with a large enough effect in the signal ratio in the repeat runs, with a control signal flat; the % refers to the signal ratio). The method, boiled down:
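HEK293 cells stably expressing DRD2, preincubated with 0.1 mM Ro20-1724 and compounds 10 min, were stimulated with 200 nM NKH477 plus 12 nM quinpirole for 30 min at room temperature; cAMP measured by HTRF (665/620 nm).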

Unmarked numbers belong to inactive results. Results filed as inconclusive are left out. Active and inactive are the calls of the source. Unless noted, calls follow the shape of the full dose curve.

Beta-2 adrenergic receptor (Homo sapiens), sequence (P07550 whole entry, looked up): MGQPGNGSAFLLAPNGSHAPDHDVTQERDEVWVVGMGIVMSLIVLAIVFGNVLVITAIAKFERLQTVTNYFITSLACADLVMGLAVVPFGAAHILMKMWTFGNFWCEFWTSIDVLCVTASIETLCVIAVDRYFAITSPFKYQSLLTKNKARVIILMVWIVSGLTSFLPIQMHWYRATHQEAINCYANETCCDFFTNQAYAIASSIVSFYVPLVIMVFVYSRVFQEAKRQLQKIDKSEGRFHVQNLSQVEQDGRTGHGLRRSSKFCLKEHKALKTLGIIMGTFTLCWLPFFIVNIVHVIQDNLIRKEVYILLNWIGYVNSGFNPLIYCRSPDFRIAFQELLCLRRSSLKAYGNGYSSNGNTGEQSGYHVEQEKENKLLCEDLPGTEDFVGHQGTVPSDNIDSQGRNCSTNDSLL
D(2) dopamine receptor (Homo sapiens), sequence (P14416 whole entry, looked up): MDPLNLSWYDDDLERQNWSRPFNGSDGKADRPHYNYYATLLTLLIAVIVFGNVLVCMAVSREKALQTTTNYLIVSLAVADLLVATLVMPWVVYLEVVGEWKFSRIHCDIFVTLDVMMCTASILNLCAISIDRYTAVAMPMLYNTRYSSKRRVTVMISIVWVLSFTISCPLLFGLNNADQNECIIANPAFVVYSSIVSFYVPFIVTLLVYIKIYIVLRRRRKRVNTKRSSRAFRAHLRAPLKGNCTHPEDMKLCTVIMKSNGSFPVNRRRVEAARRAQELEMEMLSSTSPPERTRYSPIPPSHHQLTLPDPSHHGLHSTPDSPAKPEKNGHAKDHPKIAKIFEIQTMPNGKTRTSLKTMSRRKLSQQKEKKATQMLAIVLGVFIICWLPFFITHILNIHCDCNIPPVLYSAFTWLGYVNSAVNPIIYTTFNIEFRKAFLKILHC
KiSS-1 receptor (Homo sapiens), sequence (Q969F8 whole entry, looked up): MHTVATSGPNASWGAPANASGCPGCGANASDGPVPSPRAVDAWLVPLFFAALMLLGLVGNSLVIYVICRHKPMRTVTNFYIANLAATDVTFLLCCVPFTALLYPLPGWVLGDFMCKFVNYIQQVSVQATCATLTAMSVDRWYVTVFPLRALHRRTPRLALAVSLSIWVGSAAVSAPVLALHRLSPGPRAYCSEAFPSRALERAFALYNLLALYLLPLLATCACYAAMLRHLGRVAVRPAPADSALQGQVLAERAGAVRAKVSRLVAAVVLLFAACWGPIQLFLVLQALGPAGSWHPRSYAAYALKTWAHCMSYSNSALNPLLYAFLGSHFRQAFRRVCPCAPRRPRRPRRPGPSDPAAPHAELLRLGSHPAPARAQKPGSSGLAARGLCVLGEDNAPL
5-hydroxytryptamine receptor 2A (Homo sapiens), sequence (P28223 whole entry, looked up): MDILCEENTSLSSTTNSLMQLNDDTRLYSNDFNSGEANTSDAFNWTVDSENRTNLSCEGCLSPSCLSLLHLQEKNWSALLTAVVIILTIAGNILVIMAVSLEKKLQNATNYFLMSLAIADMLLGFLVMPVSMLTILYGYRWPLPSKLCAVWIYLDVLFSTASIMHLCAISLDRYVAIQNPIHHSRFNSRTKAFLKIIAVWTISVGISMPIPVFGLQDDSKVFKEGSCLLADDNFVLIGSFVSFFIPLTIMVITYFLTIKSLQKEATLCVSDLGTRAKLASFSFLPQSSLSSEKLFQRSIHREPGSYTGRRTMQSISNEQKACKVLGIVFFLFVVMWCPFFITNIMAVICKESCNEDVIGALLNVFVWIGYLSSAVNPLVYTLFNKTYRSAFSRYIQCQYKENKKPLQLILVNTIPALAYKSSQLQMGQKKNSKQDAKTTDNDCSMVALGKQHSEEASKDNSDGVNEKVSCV
Gonadotropin-releasing hormone receptor (Homo sapiens), sequence (P30968 whole entry, looked up): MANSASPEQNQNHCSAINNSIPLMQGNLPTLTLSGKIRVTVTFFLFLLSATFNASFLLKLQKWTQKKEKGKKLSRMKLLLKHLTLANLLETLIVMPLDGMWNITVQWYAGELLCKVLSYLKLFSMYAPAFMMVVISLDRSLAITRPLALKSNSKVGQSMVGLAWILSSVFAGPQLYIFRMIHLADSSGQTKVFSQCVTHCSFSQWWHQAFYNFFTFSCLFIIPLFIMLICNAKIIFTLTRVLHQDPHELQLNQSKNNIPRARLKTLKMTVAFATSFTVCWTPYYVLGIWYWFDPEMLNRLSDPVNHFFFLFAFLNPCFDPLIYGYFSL
Muscarinic acetylcholine receptor M1 (Homo sapiens), sequence (P11229 whole entry, looked up): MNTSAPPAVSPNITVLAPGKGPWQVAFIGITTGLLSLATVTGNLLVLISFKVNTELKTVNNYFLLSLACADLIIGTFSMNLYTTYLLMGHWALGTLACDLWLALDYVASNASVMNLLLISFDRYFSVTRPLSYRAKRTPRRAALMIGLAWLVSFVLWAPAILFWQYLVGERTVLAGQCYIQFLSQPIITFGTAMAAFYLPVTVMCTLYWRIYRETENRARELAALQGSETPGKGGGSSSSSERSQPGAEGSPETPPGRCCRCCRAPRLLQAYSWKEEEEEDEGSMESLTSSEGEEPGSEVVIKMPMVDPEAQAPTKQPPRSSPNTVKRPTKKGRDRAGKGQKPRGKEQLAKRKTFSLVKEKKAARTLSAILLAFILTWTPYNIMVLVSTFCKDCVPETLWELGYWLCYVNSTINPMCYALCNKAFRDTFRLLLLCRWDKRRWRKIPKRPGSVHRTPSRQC

`Cc1nn(C)c(Oc2ccccc2)c1/C=N/OCc1ccc(C(=O)OC(C)(C)C)cc1`: the Potency entry in [1], in test [2], in test [3], in test [4], in [5] and in test [6] was “inactive” each time. Further, the Potency result in test [7], in test [8], in test [9], in test [10], in test [11] and in test [12] was “inactive” throughout. Besides, the Potency entry in [13], in [14] and in [15] was “inactive” each time.
In the case of `C[C@H]1[C@H](NC(=O)/C(=N/OC(C)(C)C(=O)O)c2csc(N)n2)C(=O)N1S(=O)(=O)O` (stereo in doubt), the Potency result in [1], in [2], in [3], in test [4], in test [5] and in test [6] was “inactive” in each case. Moreover, the Potency result in test [7], in test [8], in [16], in test [17], in test [18] and in [13] was “inactive” in each case. In addition, the Potency result in test [15] and in test [19] was “inactive” throughout.
Regarding `CCCCCCCC/C=C\CCCCCCCC(=O)OCCO`, the Potency result in [1], in [2], in test [3], in test [4], in [6] and in [7] was “inactive” throughout. The Potency result in test [8], in test [9], in test [10], in [11], in [12] and in [13] was “inactive” each time. In addition, the Potency result in [14] and in test [15] was “inactive” in each case.
Turning to `O=c1[nH]c(=O)n([C@H]2C[C@H](O)[C@@H](CO)O2)cc1C(F)(F)F`, the Potency entry in test [1], in test [2], in test [3], in test [4], in test [6] and in test [7] was “inactive” in each case. For the same compound, the Potency result in [8], in test [9], in test [10], in [11], in test [12] and in test [18] was “inactive” in each case. Besides, the Potency result in test [13], in [14], in test [15] and in test [19] was “inactive” in each case.
As for `CCCCCCC[N+](CC)(CC)CCCCc1ccc(Cl)cc1`, the Potency entry in test [1], in [2], in test [3], in test [4], in test [6] and in test [7] was “inactive” in each case. In addition, the Potency entry in test [8], in test [9], in test [10], in test [12], in [13] and in test [19] was “inactive” throughout.
On to `Cc1ccc2ccc3cccc4ccc1c2c34`, for which the Potency result in test [1], in test [2], in [3], in [4], in [6] and in test [8] was “inactive” throughout. The Potency result in test [9], in [11], in [12], in [18], in test [13] and in test [15] was “inactive” each time.
Consider `COc1ccc2cc1Oc1ccc(cc1)C[C@H]1c3c(cc4c(c3Oc3cc5c(cc3OC)CCN(C)[C@@H]5C2)OCO4)CCN1C`, for which the Potency is 23.7 µM (active) in test [1] and 20.5 µM (active) in [11]. The Potency result in test [2], in [3], in test [4], in test [6], in [7] and in test [9] was “inactive” in each case. For the same compound, the Potency entry in [12] and in test [15] was “inactive” in each case.
In the case of `NNC(=O)OCc1ccccc1`, the Potency entry in test [1], in test [2], in test [3], in [4], in test [6] and in test [7] was “inactive” throughout. Also, the Potency result in [8], in test [9], in test [10], in test [11], in test [17] and in test [18] was “inactive” in each case. For the same compound, the Potency entry in [13], in [15] and in test [19] was “inactive” throughout.
With `CSc1ccc(C=O)cc1`, the Potency entry in [1], in test [2], in test [3], in [4], in test [6] and in test [7] was “inactive” in each case. Further, the Potency result in [8], in test [9], in [10], in [12], in test [17] and in test [18] was “inactive” throughout. Further, the Potency result in [13], in test [15] and in [19] was “inactive” in each case.
As to `C=CC(C)(CCC=C(C)C)OC(=O)CC(C)C` (configuration not stated), the Potency result in [1], in test [2], in test [3], in [4], in [6] and in [7] was “inactive” each time. Further, the Potency result in [8], in test [9], in [10], in test [11], in test [17] and in test [15] was “inactive” throughout.
In the case of `CC(C)(C)c1ccc(OCC2CO2)cc1` (configuration not stated), the Potency entry in test [1], in test [2], in test [3], in [4], in [6] and in test [8] was “inactive” in each case. The Potency result in test [9], in test [10], in test [11], in [12], in [18] and in test [13] was “inactive” each time. For the same compound, the Potency entry in test [14], in [15] and in test [19] was “inactive” each time.
In the case of `O=C(N[C@@H](c1ccccc1)[C@@H]1CCCCN1)c1cccc(C(F)(F)F)c1Cl`, the results for the Potency in [1] and in test [2] were 43.3 µM (active) and 38.9 µM (active), respectively. In addition, the Potency entry in test [3], in test [4], in test [6], in [7], in test [8] and in test [11] was “inactive” throughout. Besides, the Potency result in test [12], in test [13] and in test [15] was “inactive” throughout.
For `Cn1c(=O)c2c(ncn2CCO)n(C)c1=O`, the Potency entry in test [1], in test [2], in [3], in test [4], in test [6] and in [7] was “inactive” throughout. Also, the Potency entry in [8], in test [10], in test [11], in test [12], in test [17] and in test [18] was “inactive” in each case. The Potency result in test [13], in test [15] and in [19] was “inactive” in each case.
With `CCCC[N+](C)(CCCC)CCCC`, the Potency result in test [1], in [2], in [3], in test [4], in test [6] and in test [7] was “inactive” in each case. Besides, the Potency result in test [8], in test [9], in test [10], in test [11], in test [12] and in [17] was “inactive” each time. Besides, the Potency result in test [13], in test [14], in test [15] and in test [19] was “inactive” in each case.
